Measurements taken from PubChem BioAssay (NCATS).
Records with an inconclusive call do not appear. Calls of active or inactive are those of the source. Unless noted, calls come from the whole dose curve; as a rule, active = well fitted curve in the direction sought with a large enough effect; inconclusive = small, poorly fitted or top-dose-only effect, or another doubt; inactive = no such curve, though single readings can be large; an effect the other way counts as inactive or inconclusive.

Columns and labels:
[1] = target: Lysosomal acid glucosylceramidase (Homo sapiens) (UniProt P04062); assay: Glucocerebrosidase-p2 (AID 348; in the data active = potency below about 10 µM; note: potency is the fitted concentration of half-maximal effect); conditions: purified GBA, blue fluorogenic substrate, 40 min
Chain of Lysosomal acid glucosylceramidase (Homo sapiens) (P04062 whole entry, looked up): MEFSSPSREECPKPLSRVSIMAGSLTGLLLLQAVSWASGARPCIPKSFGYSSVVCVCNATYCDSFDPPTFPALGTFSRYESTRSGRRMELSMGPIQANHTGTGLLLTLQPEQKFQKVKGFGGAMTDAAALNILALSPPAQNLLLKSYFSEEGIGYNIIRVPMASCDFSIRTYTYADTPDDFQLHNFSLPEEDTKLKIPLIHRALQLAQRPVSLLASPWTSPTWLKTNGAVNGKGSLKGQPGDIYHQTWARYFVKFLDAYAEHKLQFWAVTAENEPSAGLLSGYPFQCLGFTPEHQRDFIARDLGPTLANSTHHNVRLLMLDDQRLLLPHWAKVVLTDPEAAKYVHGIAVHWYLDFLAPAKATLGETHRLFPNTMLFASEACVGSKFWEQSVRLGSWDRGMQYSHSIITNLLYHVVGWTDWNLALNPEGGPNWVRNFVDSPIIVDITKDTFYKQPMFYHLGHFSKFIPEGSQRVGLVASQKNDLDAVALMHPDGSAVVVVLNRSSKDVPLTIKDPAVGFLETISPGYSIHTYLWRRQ
Summary of the method: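 Compounds titrated from 0.6 nM upwards against 0.2 nM enzyme in pH 5.9 citric acid/KH2PO4, taurocholate, tween-20; blue fluorogenic substrate 80 uM, 40 min room temperature, stopped and read Ex 365/Em 440 for AC50.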

[2] = AP1 Signaling Pathway (AID 357; active = well fitted curve in either direction with a large enough effect, not every such curve was filed as active;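 note: ME-180 reporter cells stimulated with EGF at its EC50 level; % is set by controls: 0 for no effect and ±100 for the full control effect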); conditions: ME-180 AP-1-bla reporter, EGF-induced, beta-lactamase ratio, 5 h; at 7.69 µM (top of the series) unless noted
Summary of the method: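 AP-1-bla ME-180 cells, Opti-MEM + 0.5% dialyzed FBS, plated overnight 37 °C. Cpd titration + EC50 EGF, 5 h 37 °C. CCF4 2.5 h RT; ex 405, em 460/530 ratio → %activity, AC50.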

[3] = NFAT Signaling Pathway (AID 444; active = well fitted curve in either direction with a large enough effect, not every such curve was filed as active;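 note: carbachol stimulus at about its EC50 of 1 µM final; % is set by controls: 0 for no effect and ±100 for the full control effect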); conditions: Jurkat NFAT-bla M1, carbachol, beta-lactamase ratio, 5 h; at 7.69 µM (top of the series) unless noted
Summary of the method: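 Jurkat cells with NFAT-driven β-lactamase reporter and co-expressed M1 receptor, stimulated with carbachol (final 1 uM, ~EC50), compound titration, 5 h at 37 °C. CCF4 loaded 1 h at RT; 460/530 nm ratio gave %activity and AC50.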

[4] = Stat Signaling Pathway (AID 446; active = well fitted curve in either direction with a large enough effect, not every such curve was filed as active;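 note: ME-180 cervical cancer cells given 40 pM IL-6 alongside compound; SIE-controlled beta-lactamase reporter measured as 460/530 nm FRET emission ratio; % is set by controls: 0 for no effect and ±100 for the full control effect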); conditions: ME-180 (cervical carcinoma) SIE beta-lactamase reporter, IL-6 stimulated, 5 h; at 7.69 µM (top of the series) unless noted
Summary of the method: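 IL-6/STAT signaling read in ME-180 cells via an SIE beta-lactamase reporter. Stimulus was 40 pM IL-6 (its AC50) for 5 hrs, so both activation and inhibition register.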

[5] = target: Glucocorticoid receptor (Homo sapiens) (UniProt P04150); assay: GR-GFP Redistribution (AID 450;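 active = compounds whose dose series gives a full or clear partial fitted curve of increased nuclear translocation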; note: potency is the fitted concentration of half-maximal effect); conditions: U2OS GR-GFP nuclear translocation, laser cytometry, 2 h
Chain of Glucocorticoid receptor (Homo sapiens) (P04150 whole entry, looked up): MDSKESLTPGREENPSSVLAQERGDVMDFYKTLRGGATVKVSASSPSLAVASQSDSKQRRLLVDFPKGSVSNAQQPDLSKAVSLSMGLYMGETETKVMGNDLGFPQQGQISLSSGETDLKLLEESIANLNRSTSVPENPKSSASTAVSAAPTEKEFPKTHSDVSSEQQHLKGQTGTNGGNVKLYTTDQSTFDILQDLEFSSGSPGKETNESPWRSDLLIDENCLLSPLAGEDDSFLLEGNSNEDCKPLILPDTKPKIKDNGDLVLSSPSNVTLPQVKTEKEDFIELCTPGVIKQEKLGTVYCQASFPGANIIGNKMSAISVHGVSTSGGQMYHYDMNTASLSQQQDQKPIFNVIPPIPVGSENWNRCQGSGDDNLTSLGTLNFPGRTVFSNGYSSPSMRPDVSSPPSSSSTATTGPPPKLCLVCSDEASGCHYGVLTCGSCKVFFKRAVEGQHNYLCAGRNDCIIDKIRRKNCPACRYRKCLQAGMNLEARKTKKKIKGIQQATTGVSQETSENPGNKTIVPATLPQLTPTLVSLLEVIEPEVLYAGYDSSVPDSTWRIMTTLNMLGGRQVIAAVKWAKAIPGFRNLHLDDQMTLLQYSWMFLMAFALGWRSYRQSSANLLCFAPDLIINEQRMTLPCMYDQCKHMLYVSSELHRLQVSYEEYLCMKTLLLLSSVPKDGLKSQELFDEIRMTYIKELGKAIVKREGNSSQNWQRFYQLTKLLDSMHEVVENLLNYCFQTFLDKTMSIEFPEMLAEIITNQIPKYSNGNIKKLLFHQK

[6] = target: Mitogen-activated protein kinase 10 (Mus musculus) (UniProt Q61831); assay: JNK3 AlphaScreen Assay (AID 530; active = well fitted curve in either direction with a large enough effect, not every such curve was filed as active;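 note: kinase came from lysate of stimulated human HepG2 cells; signal reports phosphorylation of biotinylated GST-cJun 1-79 at Ser73 with 10 µM ATP; % is set by controls: 0 for no effect and ±100 for the full control effect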); conditions: JNK3 lysate, c-Jun phosphorylation; series mostly up to 11.4 µM
Summary of the method: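 qHTS format: compounds tested as titrations against IL-1beta/TNF-alpha-activated HepG2 lysate JNK3 with biotin-GST-cJun substrate and 10 uM ATP at room temperature. Loss of anti-phospho-cJun AlphaScreen signal indicates inhibition.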

[7] = target: 3',5'-cyclic-AMP phosphodiesterase 4B (Homo sapiens) (UniProt Q07343); assay: qHTS Assay for Inhibitors of PDE-IV (AID 607; active = well fitted activation curve with a large enough effect in the main read-out, with a control signal flat, not every such curve was filed as active; note: % of control where 0% means no effect); conditions: HEK293 ACTOne CNG channel cells, membrane potential fluorescence; series mostly up to 22.9 µM
Chain of 3',5'-cyclic-AMP phosphodiesterase 4B (Homo sapiens) (Q07343 whole entry, looked up): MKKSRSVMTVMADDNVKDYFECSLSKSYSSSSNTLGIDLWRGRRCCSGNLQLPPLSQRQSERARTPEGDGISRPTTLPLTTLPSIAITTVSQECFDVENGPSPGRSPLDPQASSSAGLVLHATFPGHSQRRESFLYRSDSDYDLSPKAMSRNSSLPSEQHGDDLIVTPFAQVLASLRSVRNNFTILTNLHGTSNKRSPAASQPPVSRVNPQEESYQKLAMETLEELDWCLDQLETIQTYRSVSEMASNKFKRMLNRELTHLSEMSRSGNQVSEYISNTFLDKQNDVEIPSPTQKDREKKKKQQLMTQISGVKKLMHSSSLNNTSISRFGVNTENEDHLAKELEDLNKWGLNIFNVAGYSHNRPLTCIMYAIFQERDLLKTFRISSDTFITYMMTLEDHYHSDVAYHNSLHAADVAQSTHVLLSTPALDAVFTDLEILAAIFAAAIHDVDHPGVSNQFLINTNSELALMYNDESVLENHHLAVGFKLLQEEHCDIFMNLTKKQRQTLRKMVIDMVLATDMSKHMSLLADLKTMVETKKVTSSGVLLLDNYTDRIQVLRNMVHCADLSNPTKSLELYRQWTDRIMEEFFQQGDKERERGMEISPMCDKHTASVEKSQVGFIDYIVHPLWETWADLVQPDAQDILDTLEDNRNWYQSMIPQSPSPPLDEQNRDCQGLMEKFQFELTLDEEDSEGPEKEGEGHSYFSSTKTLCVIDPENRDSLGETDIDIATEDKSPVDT
Summary of the method: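 Live HEK293 cells with a modified cyclic nucleotide-gated (CNG) channel report intracellular cAMP via membrane-potential dye fluorescence (ex 535/em 590 nm). Endogenous PDE-IV was targeted. Compounds were tested at up to 22.9 uM final; RO 20-1724 100 uM served as control.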

[8] = target: ATP-dependent 6-phosphofructokinase (Trypanosoma brucei brucei) (UniProt O15648); assay: qHTS Assay to Find Inhibitors of T. brucei phosphofructokinase: hit validation (AID 492961); conditions: T. brucei PFK, ADP-Glo luminescence; series mostly up to 51.4 µM
Chain of ATP-dependent 6-phosphofructokinase (Trypanosoma brucei brucei) (O15648 whole entry, looked up): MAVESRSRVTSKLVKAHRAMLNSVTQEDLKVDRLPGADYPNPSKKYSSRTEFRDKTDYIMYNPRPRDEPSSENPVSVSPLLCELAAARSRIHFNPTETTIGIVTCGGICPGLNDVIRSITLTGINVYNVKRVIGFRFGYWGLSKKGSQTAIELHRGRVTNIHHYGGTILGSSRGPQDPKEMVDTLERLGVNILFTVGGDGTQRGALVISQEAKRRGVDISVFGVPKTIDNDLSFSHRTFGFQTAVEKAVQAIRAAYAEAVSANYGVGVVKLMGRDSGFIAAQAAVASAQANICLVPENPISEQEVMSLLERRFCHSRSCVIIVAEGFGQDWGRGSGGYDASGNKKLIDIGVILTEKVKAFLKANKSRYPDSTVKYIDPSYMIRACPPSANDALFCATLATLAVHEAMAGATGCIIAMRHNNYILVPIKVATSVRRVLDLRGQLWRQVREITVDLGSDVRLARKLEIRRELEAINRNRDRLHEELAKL
Summary of the method: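 Inhibition of parasite PFK is measured as reduced ADP formation, quantified via luciferase after ATP depletion. Assay used 0.1 mM ATP, 0.5 mM F6P, 1.25 nM enzyme, 45 min incubation.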

[9] = target: Ubiquitin carboxyl-terminal hydrolase 1 (Homo sapiens) (UniProt O94782); assay: Inhibitors of USP1/UAF1: Pilot qHTS (AID 504865); conditions: purified USP1/UAF1, Ub-rhodamine cleavage fluorescence; series mostly up to 114 µM;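 note: rhodamine fluorescence freed from ubiquitin-rhodamine substrate followed over time; top concentration of the series differs between compounds; % is set by controls: 0 for no effect and ±100 for the full control effect; nearly all actives have a fitted effect of over 35% in size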
Chain of Ubiquitin carboxyl-terminal hydrolase 1 (Homo sapiens) (O94782 whole entry, looked up): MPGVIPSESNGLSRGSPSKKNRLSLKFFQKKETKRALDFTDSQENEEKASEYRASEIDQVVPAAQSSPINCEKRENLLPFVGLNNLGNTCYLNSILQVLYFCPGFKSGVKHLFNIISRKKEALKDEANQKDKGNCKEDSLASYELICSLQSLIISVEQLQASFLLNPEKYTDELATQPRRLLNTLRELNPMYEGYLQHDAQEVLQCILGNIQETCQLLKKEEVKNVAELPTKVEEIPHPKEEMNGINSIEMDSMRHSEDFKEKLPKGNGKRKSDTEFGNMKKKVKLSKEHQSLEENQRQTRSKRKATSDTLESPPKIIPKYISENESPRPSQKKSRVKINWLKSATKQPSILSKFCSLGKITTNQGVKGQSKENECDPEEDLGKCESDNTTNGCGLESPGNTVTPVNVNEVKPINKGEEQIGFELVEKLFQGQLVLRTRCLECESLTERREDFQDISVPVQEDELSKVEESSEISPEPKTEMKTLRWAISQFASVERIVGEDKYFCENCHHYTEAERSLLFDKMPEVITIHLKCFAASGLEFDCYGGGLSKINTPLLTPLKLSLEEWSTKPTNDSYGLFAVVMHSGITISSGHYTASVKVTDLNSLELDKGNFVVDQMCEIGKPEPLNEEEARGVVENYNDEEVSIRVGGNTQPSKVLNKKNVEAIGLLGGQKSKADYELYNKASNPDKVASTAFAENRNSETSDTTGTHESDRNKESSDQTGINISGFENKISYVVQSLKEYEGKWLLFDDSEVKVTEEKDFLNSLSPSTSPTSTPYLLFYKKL
Summary of the method: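 1nM USP1/UAF1 + cpd, 15 min RT; start w/ Ub-Rho 150nM final; kinetic FL 480/540 nm, 6 reads q60 s. Buffer 50mM HEPES pH 7.8, 0.5mM EDTA, 1mM TCEP, 0.01% Tween-20, 0.1 mg/ml BSA.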

[10] = target: Luciferin 4-monooxygenase (Photinus pyralis) (UniProt P08659); assay: Biochemical firefly luciferase enzyme assay for NPC (AID 624030);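 note: purified P. pyralis luciferase at 10 nM with luciferin and ATP substrate; 0% = DMSO and -100% = full luciferase inhibition by PTC124 control; nearly all actives have a fitted effect of over 70% in size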; conditions: purified P. pyralis luciferase, luminescence, 5 min; series mostly up to 58.6 µM
Chain of Luciferin 4-monooxygenase (Photinus pyralis) (P08659 whole entry, looked up): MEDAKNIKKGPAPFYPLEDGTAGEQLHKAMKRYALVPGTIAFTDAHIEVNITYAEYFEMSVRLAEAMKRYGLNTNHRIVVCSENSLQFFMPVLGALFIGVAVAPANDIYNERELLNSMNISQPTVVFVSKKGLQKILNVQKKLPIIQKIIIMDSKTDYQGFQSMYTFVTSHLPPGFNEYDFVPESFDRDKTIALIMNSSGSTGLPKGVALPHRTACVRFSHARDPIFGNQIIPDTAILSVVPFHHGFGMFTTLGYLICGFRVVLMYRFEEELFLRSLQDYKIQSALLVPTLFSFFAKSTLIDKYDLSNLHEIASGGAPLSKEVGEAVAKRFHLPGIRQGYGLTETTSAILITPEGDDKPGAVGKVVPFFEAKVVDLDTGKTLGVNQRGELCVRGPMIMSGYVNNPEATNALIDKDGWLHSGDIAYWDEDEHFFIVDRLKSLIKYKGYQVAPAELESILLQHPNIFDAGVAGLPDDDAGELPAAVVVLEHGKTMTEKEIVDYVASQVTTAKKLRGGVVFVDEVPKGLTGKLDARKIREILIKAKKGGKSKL
Summary of the method: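 Purified P. pyralis luciferase at 10 nM in 50 mM Tris Acetate (final), luminescence read within 5 minutes of enzyme addition to compounds. Activity normalised to PTC124 versus DMSO; concentration-response curves classed by r2, magnitude and activity.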

[11] = S16 Schwann cell viability assay (CellTiter-Glo assay) (AID 624031); conditions: S16 rat Schwann cells viability, 24 h; series mostly up to 57.5 µM;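 note: cellular ATP luminescence as a viability measure; plate controls were DMSO-treated cells for no effect and cell-free wells for full effect; nearly all actives have a fitted effect of over 70% in size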
Summary of the method: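 Native S16 rat Schwann cells in DMEM/10% FBS without phenol red were incubated overnight, then exposed to compounds for 24 h at 37 °C/5% CO2. Viability was read as ATP luminescence (CellTiter-Glo), normalized to no-cell wells and DMSO (0%).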

[12] = S16 Schwann cell PMP22 intronic element firefly luciferase assay (AID 624032); conditions: S16 rat Schwann cells, PMP22 element FLuc, 24 h; series mostly up to 57.5 µM;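 note: plate controls were DMSO for no effect and PTC124 positive control mean for full effect; nearly all actives have a fitted effect of over 30% in size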
Summary of the method: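 Rat S16 Schwann cells stably carrying firefly luciferase driven by a PMP22 intronic element, in 10% FBS, treated 24 h at 37 C. ONE-Glo luminescence normalized to PTC124 control and DMSO (0%); curves classed by r2, magnitude and activity.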

[13] = S16 Schwann cell PMP22 intronic element beta-lactamase assay (AID 624044; calls by dose curve;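 note: 0% = DMSO and -100% = potassium clavulanate positive control; nearly all actives have a fitted effect of over 15% in size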); conditions: S16 rat Schwann cells, PMP22 element beta-lactamase FRET, 24 h; series mostly up to 38.3 µM
Summary of the method: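 Rat S16 Schwann cells with beta-Lac driven by a PMP22 intronic element, compound-treated 24 h at 37 °C. LiveBLAzer FRET B/G read: 460 nm normalized to potassium clavulanate vs DMSO; 535 nm FRET as viability; concentration-effect curves classified.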

[14] = qHTS profiling for inhibitors of Plasmodium falciparum proliferation (AID 504749);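 note: 0% = DMSO vehicle and full inhibition = artemisinin control; nearly all actives have a fitted effect of over 60% in size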; conditions: P. falciparum in erythrocytes, SYBR Green DNA, 72 h, at 28.7 µM (top of the series)
Summary of the method: (§1)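 Readout was DNA-dye fluorescence from lysed cultures, ex 485/em 535 nm. Parasitized red cells had grown 72 h with compound; data scaled between 0.29 uM artemisinin and DMSO wells and corrected using vehicle-only plates.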

[15] = test system: 3D7; assay: as above; conditions: P. falciparum in erythrocytes, SYBR Green DNA, 72 h; series mostly up to 28.7 µM
Summary of the method: as §1

[16] = test system: 7G8; assay: as above; conditions: P. falciparum in erythrocytes, SYBR Green DNA, 72 h; series mostly up to 28.7 µM
Summary of the method: as §1

[17] = test system: AA1029; assay: as above; conditions: P. falciparum in erythrocytes, SYBR Green DNA, 72 h; series mostly up to 28.7 µM
Summary of the method: as §1

[18] = test system: AS120; assay: as above; conditions: P. falciparum in erythrocytes, SYBR Green DNA, 72 h; series mostly up to 28.7 µM
Summary of the method: as §1

[19] = test system: ATS189; assay: as above; conditions: P. falciparum in erythrocytes, SYBR Green DNA, 72 h; series mostly up to 28.7 µM
Summary of the method: as §1

[20] = test system: ATS95; assay: as above; conditions: P. falciparum in erythrocytes, SYBR Green DNA, 72 h; series mostly up to 28.7 µM
Summary of the method: as §1

[21] = test system: C2A; assay: as above; conditions: P. falciparum in erythrocytes, SYBR Green DNA, 72 h; series mostly up to 28.7 µM
Summary of the method: as §1

[22] = test system: CP185; assay: as above; conditions: P. falciparum in erythrocytes, SYBR Green DNA, 72 h; series mostly up to 28.7 µM
Summary of the method: as §1

[23] = test system: CP191; assay: as above; conditions: P. falciparum in erythrocytes, SYBR Green DNA, 72 h; series mostly up to 28.7 µM
Summary of the method: as §1

[24] = test system: CP192; assay: as above; conditions: P. falciparum in erythrocytes, SYBR Green DNA, 72 h; series mostly up to 28.7 µM
Summary of the method: as §1

[25] = test system: CP194; assay: as above; conditions: P. falciparum in erythrocytes, SYBR Green DNA, 72 h; series mostly up to 28.7 µM
Summary of the method: as §1

[26] = test system: CP201; assay: as above; conditions: P. falciparum in erythrocytes, SYBR Green DNA, 72 h; series mostly up to 28.7 µM
Summary of the method: as §1

[27] = test system: CP203; assay: as above; conditions: P. falciparum in erythrocytes, SYBR Green DNA, 72 h; series mostly up to 28.7 µM
Summary of the method: as §1

[28] = test system: CP211; assay: as above; conditions: P. falciparum in erythrocytes, SYBR Green DNA, 72 h; series mostly up to 28.7 µM
Summary of the method: as §1

[29] = test system: CP215; assay: as above; conditions: P. falciparum in erythrocytes, SYBR Green DNA, 72 h; series mostly up to 28.7 µM
Summary of the method: as §1

[30] = test system: CP217; assay: as above; conditions: P. falciparum in erythrocytes, SYBR Green DNA, 72 h; series mostly up to 28.7 µM
Summary of the method: as §1

[31] = test system: CP237; assay: as above; conditions: P. falciparum in erythrocytes, SYBR Green DNA, 72 h; series mostly up to 28.7 µM
Summary of the method: as §1

[32] = test system: CP238; assay: as above; conditions: P. falciparum in erythrocytes, SYBR Green DNA, 72 h; series mostly up to 28.7 µM
Summary of the method: as §1

[33] = test system: CP247; assay: as above; conditions: P. falciparum in erythrocytes, SYBR Green DNA, 72 h; series mostly up to 28.7 µM
Summary of the method: as §1

[34] = test system: CP250; assay: as above; conditions: P. falciparum in erythrocytes, SYBR Green DNA, 72 h; series mostly up to 28.7 µM
Summary of the method: as §1

Cc1onc(-c2c(F)cccc2Cl)c1C(=O)N[C@@H]1C(=O)N2[C@H]1SC(C)(C)[C@H]2C(=O)O
inactive: Potency [1] > 11.4 µM | activity change, negative = inhibition [2] -24% | activity change, negative = inhibition [3] 13.8% | activity, negative = inhibition [4] 5.59% | Potency [5] > 46 µM | Potency [6] | Potency [7] | outcome [8] | Potency [9] | outcome [10] | Potency [11] | Potency [12] | outcome [13] | activity, negative = inhibition ([14]; parasite line A) 1.43% | activity, negative = inhibition ([14]; parasite line B) 6.57% | Potency [15] | Potency [16] | Potency [17] | Potency [18] | Potency [19] | Potency [20] | Potency [21] | Potency [22] | Potency [23] | Potency [24] | Potency [25] | Potency [26] | Potency [27] | Potency [28] | Potency [29] | Potency [30] | Potency [31] | Potency [32] | Potency [33] | Potency [34]
